This is an account of results in US20220289795, “EFFICIENT METHOD FOR PREPARING PPR PROTEIN AND USE OF THE SAME” (EditForce, Inc., published 2022).

The target in the experiment is T1, v3.1_PPR14 (Artificial Sequence).
T1 chain: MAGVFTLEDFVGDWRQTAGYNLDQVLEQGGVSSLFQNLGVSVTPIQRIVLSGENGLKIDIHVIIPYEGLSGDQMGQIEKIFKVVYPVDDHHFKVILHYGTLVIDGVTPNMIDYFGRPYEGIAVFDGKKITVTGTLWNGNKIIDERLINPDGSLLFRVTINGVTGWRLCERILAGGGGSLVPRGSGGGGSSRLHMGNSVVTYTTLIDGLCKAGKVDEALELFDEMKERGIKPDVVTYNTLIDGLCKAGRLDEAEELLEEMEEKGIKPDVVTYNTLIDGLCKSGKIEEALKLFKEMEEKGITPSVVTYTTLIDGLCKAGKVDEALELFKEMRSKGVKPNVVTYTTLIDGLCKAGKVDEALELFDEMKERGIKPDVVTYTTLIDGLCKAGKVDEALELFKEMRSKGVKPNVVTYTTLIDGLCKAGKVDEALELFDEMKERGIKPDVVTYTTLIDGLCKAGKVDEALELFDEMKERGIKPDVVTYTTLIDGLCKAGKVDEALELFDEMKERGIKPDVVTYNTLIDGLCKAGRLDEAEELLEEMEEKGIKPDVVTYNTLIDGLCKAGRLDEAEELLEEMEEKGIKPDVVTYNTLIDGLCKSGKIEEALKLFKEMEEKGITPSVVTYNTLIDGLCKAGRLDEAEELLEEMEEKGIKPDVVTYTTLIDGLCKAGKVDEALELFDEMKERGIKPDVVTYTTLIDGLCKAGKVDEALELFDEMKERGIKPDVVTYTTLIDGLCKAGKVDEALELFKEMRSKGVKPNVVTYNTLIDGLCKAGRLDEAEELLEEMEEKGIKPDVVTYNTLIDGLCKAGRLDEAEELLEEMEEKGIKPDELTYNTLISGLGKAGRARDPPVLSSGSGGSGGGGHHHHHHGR
Kind of experiment: RPB-ELISA. The following applies: tags: N-terminal luciferase, C-terminal 6xHis; label: 5'-biotin; ssRNA. The protocol: RNA probes consisting of a designed 30-base sequence containing 18 bases of the target sequence and modified by biotinylation at the 5′ end (RNA_1, RNA_2, RNA_3, RNA_4, and RNA_5, SEQ ID NOS: 61 to 65) were synthesized (Grainer). To a streptavidin-coated plate (Thermo fisher), the 5′-end biotinylated RNA probes were added, reaction was allowed at room temperature for 30 minutes, and the plate was washed with a lysis buffer (20 mM Tris-HCl, pH 7.6, 150 mM NaCl, 5 mM MgCl₂, 0.5% NP-40, 1 mM DTT, 0.1% BSA). For background measurement, wells to which RNA was not added, but 100 μL of the lysis buffer, 1 μL of 100 mM DTT, and 1 μL of 40 unit/4 RNase inhibitor (Takara, 2313A) were added were also prepared. Then, 200 μL of a blocking buffer (20 mM Tris-HCl, pH 7.6, 150 mM NaCl, 5 mM MgCl₂, 0.5% NP-40, 1 mM DTT, 1% BSA) was added, and the plate surface was blocked at room temperature for 30 minutes. Then, 100 μL of E. coli lysate containing luciferase-fused PPR protein having a luminescence level of 1.5×10⁸ LU/μL was added to each well, and the binding reaction was allowed at room temperature for 30 minutes. The well was washed 5 times with 200 μL of a washing buffer (20 mM Tris-HCl, pH 7.6, 150 mM NaCl, 5 mM MgCl₂, 0.5% NP-40, 1 mM DTT). […] The background (luminescence signal value obtained with adding the PPR protein and without adding RNA) was subtracted from the luminescences of the samples to which a solution containing each RNA and PPR protein was added, and the obtained values were used as the binding powers between the PPR protein and RNA.
By using the V3.1 motif, PPR proteins for the same 23 kinds of target sequences were similarly prepared (SEQ ID NOS: 411 to 433 for the nucleotide sequences, and SEQ ID NOS: 434 to 456 for the amino acid sequences), and bindings of all the combinations were analyzed by using RPB-ELISA. The experimental method was the same as that used in Example 3.
As to GUGGGGGUGGUAGGAAAU, the binding signal came to 20.1 log2 luminescence.

On to GGUUAGAGAUACAGUGUG, for which the binding signal was determined as 22.5 log2 luminescence.
